# Assay results reported in the supplement of paper PMC4022240.
# ± gives the standard deviation.
# Tests used:
# Test in all cases: peptide microarray binding signal (635 nm), min-max normalized on array (fraction of array maximum); higher = stronger binding
# Conditions in all cases: peptide region: H3 1-13
# [1] = biological target: T1, HaloTag-ATRX ADD domain (163-292)
# T1 chain: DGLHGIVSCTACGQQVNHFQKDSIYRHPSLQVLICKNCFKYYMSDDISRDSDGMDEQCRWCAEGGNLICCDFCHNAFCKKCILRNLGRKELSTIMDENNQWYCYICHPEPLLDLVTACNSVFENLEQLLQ
# Description: (§1)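 Histone 13-mer peptides were synthesized as cellulose conjugates with a C-terminal 20-atom PEG linker and printed in triplicate on nitrocellulose. The sequence given is the unmodified backbone; PTMs (Kme1/2/3, Kac, Sph/Tph, Rme/Rme2a/Rme2s, Rcit) are listed in the label and the 'peptide modifications' condition. Slides were probed at 4 °C for 1 h with biotin-labelled (HQ)5-HaloTag reader fusions (ATRX-ADD, ING2-PHD) then streptavidin-Alexa647, or with rabbit histone antibodies then anti-rabbit Alexa647. The mean 635 nm signal of the triplicate spots was scaled 0-1 between the lowest and highest values on each array.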
# [2] = biological target: HaloTag-ING2 PHD (mouse Ing2 200-280)
# Description: as §1
# [3] = biological target: anti-H3K4me3 antibody ab8580
# Description: as §1
# [4] = biological target: anti-H3K9me3 antibody ab8898
# Description: as §1
# [5] = peptide modifications: H3R8me2a H3K9me3, binder concentration: 1:2,000 dilution
# [6] = peptide modifications: H3R8me2a H3K9me3, binder concentration: 1:10,000 dilution
# [7] = peptide modifications: H3T3ph H3K9me1, binder concentration: 1:2,000 dilution
# [8] = peptide modifications: H3T3ph H3K9me1, binder concentration: 1:10,000 dilution
# [9] = peptide modifications: H3T6ph H3K9me1, binder concentration: 1:2,000 dilution
# [10] = peptide modifications: H3T6ph H3K9me1, binder concentration: 1:10,000 dilution
# [11] = peptide modifications: H3T3ph H3K9ac, binder concentration: 1:2,000 dilution
# [12] = peptide modifications: H3T3ph H3K9ac, binder concentration: 1:10,000 dilution
# [13] = peptide modifications: H3T3ph H3K4ac, binder concentration: 1:2,000 dilution
# [14] = peptide modifications: H3T3ph H3K4ac, binder concentration: 1:10,000 dilution
# [15] = peptide modifications: H3R8me2s H3K9ac, binder concentration: 1:2,000 dilution
# [16] = peptide modifications: H3R8me2s H3K9me2, binder concentration: 1:2,000 dilution
# [17] = peptide modifications: H3R8me2s H3K9me2, binder concentration: 1:10,000 dilution
# [18] = peptide modifications: H3R8me2a, binder concentration: 1:2,000 dilution
# [19] = peptide modifications: H3R8me2a, binder concentration: 1:10,000 dilution
# [20] = peptide modifications: H3R8me2s H3K9me3, binder concentration: 1:2,000 dilution
# [21] = peptide modifications: H3R8me2s H3K9me3, binder concentration: 1:10,000 dilution
# [22] = peptide modifications: H3R8me2s H3K9me1, binder concentration: 1:2,000 dilution
# [23] = peptide modifications: H3R8me2s H3K9me1, binder concentration: 1:10,000 dilution
binder,measurement,setting,value
ARTKQTARKSTGG [H3 1-13 A R T K Q T A Rme2a Kme3 S T G G],peptide microarray binding signal,"[1]; peptide modifications: H3R8me2a H3K9me3, binder concentration: 50 nM",0.955 ± 0.067
same,peptide microarray binding signal,"[1]; peptide modifications: H3R8me2a H3K9me3, binder concentration: 500 nM",0.905 ± 0.038
same,peptide microarray binding signal,"[2]; peptide modifications: H3R8me2a H3K9me3, binder concentration: 10 nM",0.126 ± 0.042
same,peptide microarray binding signal,"[2]; peptide modifications: H3R8me2a H3K9me3, binder concentration: 100 nM",0.201 ± 0.059
same,peptide microarray binding signal,[3]; [5],0.0701 ± 0.02
same,peptide microarray binding signal,[3]; [6],0.0416 ± 0.019
same,peptide microarray binding signal,[4]; [5],0.458 ± 0.13
same,peptide microarray binding signal,[4]; [6],0.309 ± 0.082
ARTKQTARKSTGG [H3 1-13 A R Tph K Q T A R Kme S T G G],peptide microarray binding signal,"[1]; peptide modifications: H3T3ph H3K9me1, binder concentration: 50 nM",0.00815 ± 8.5e-05
same,peptide microarray binding signal,"[1]; peptide modifications: H3T3ph H3K9me1, binder concentration: 500 nM",0.0174 ± 0.0014
same,peptide microarray binding signal,"[2]; peptide modifications: H3T3ph H3K9me1, binder concentration: 10 nM",0.0307 ± 0.0023
same,peptide microarray binding signal,"[2]; peptide modifications: H3T3ph H3K9me1, binder concentration: 100 nM",0.0507 ± 0.004
same,peptide microarray binding signal,[3]; [7],0.00859 ± 0.0018
same,peptide microarray binding signal,[3]; [8],0.0167 ± 0.0032
same,peptide microarray binding signal,[4]; [7],0.00692 ± 0.00099
same,peptide microarray binding signal,[4]; [8],0.0053 ± 0.00068
ARTKQTARKSTGG [H3 1-13 A R T K Q Tph A R Kme S T G G],peptide microarray binding signal,"[1]; peptide modifications: H3T6ph H3K9me1, binder concentration: 50 nM",0.00721 ± 0.00059
same,peptide microarray binding signal,"[1]; peptide modifications: H3T6ph H3K9me1, binder concentration: 500 nM",0.0115 ± 0.00096
same,peptide microarray binding signal,"[2]; peptide modifications: H3T6ph H3K9me1, binder concentration: 10 nM",0.0206 ± 0.0028
same,peptide microarray binding signal,"[2]; peptide modifications: H3T6ph H3K9me1, binder concentration: 100 nM",0.0319 ± 0.0032
same,peptide microarray binding signal,[3]; [9],0.00568 ± 0.0013
same,peptide microarray binding signal,[3]; [10],0.0686 ± 0.046
same,peptide microarray binding signal,[4]; [9],0.00584 ± 0.00057
same,peptide microarray binding signal,[4]; [10],0.00582 ± 0.00014
ARTKQTARKSTGG [H3 1-13 A R Tph K Q T A R Kac S T G G],peptide microarray binding signal,"[1]; peptide modifications: H3T3ph H3K9ac, binder concentration: 50 nM",0.00881 ± 0.00025
same,peptide microarray binding signal,"[1]; peptide modifications: H3T3ph H3K9ac, binder concentration: 500 nM",0.0147 ± 0.00088
same,peptide microarray binding signal,"[2]; peptide modifications: H3T3ph H3K9ac, binder concentration: 10 nM",0.0255 ± 0.0014
same,peptide microarray binding signal,"[2]; peptide modifications: H3T3ph H3K9ac, binder concentration: 100 nM",0.04 ± 0.0064
same,peptide microarray binding signal,[3]; [11],0.0124 ± 0.0018
same,peptide microarray binding signal,[3]; [12],0.00867 ± 0.00052
same,peptide microarray binding signal,[4]; [11],0.00523 ± 0.00022
same,peptide microarray binding signal,[4]; [12],0.00363 ± 0.00025
ARTKQTARKSTGG [H3 1-13 A R Tph Kac Q T A R K S T G G],peptide microarray binding signal,"[1]; peptide modifications: H3T3ph H3K4ac, binder concentration: 50 nM",0.00699 ± 0.00027
same,peptide microarray binding signal,"[1]; peptide modifications: H3T3ph H3K4ac, binder concentration: 500 nM",0.0189 ± 0.0052
same,peptide microarray binding signal,"[2]; peptide modifications: H3T3ph H3K4ac, binder concentration: 10 nM",0.01 ± 0.0027
same,peptide microarray binding signal,"[2]; peptide modifications: H3T3ph H3K4ac, binder concentration: 100 nM",0.024 ± 0.0049
same,peptide microarray binding signal,[3]; [13],0.00177 ± 0.0002
same,peptide microarray binding signal,[3]; [14],0.00325 ± 0.0004
same,peptide microarray binding signal,[4]; [13],0.00104 ± 0.00017
same,peptide microarray binding signal,[4]; [14],0.00156 ± 0.00017
ARTKQTARKSTGG [H3 1-13 A R T K Q T A Rme2s Kac S T G G],peptide microarray binding signal,"[1]; peptide modifications: H3R8me2s H3K9ac, binder concentration: 500 nM",0.0059 ± 0.0002
same,peptide microarray binding signal,"[2]; peptide modifications: H3R8me2s H3K9ac, binder concentration: 100 nM",0.00574 ± 0.00031
same,peptide microarray binding signal,[3]; [15],0.00142 ± 6.5e-05
same,peptide microarray binding signal,[4]; [15],0.00243 ± 0.00046
ARTKQTARKSTGG [H3 1-13 A R T K Q T A Rme2s Kme2 S T G G],peptide microarray binding signal,"[1]; peptide modifications: H3R8me2s H3K9me2, binder concentration: 50 nM",0.0108 ± 0.00034
same,peptide microarray binding signal,"[1]; peptide modifications: H3R8me2s H3K9me2, binder concentration: 500 nM",0.0202 ± 0.00096
same,peptide microarray binding signal,"[2]; peptide modifications: H3R8me2s H3K9me2, binder concentration: 10 nM",0.0292 ± 0.0027
same,peptide microarray binding signal,"[2]; peptide modifications: H3R8me2s H3K9me2, binder concentration: 100 nM",0.049 ± 0.0084
same,peptide microarray binding signal,[3]; [16],0.00447 ± 0.00012
same,peptide microarray binding signal,[3]; [17],0.00451 ± 0.00027
same,peptide microarray binding signal,[4]; [16],0.00805 ± 0.0035
same,peptide microarray binding signal,[4]; [17],0.0049 ± 0.00019
ARTKQTARKSTGG [H3 1-13 A R T K Q T A Rme2a K S T G G],peptide microarray binding signal,"[1]; peptide modifications: H3R8me2a, binder concentration: 50 nM",0.00959 ± 0.00045
same,peptide microarray binding signal,"[1]; peptide modifications: H3R8me2a, binder concentration: 500 nM",0.0248 ± 0.0019
same,peptide microarray binding signal,"[2]; peptide modifications: H3R8me2a, binder concentration: 10 nM",0.00812 ± 0.00091
same,peptide microarray binding signal,"[2]; peptide modifications: H3R8me2a, binder concentration: 100 nM",0.0181 ± 0.0056
same,peptide microarray binding signal,[3]; [18],0.00191 ± 0.00018
same,peptide microarray binding signal,[3]; [19],0.000799 ± 2.2e-05
same,peptide microarray binding signal,[4]; [18],0.000951 ± 7e-05
same,peptide microarray binding signal,[4]; [19],0.000634 ± 1.2e-05
ARTKQTARKSTGG [H3 1-13 A R T K Q T A Rme2s Kme3 S T G G],peptide microarray binding signal,"[1]; peptide modifications: H3R8me2s H3K9me3, binder concentration: 50 nM",0.0211 ± 0.0011
same,peptide microarray binding signal,"[1]; peptide modifications: H3R8me2s H3K9me3, binder concentration: 500 nM",0.0455 ± 0.0027
same,peptide microarray binding signal,"[2]; peptide modifications: H3R8me2s H3K9me3, binder concentration: 10 nM",0.0394 ± 0.0041
same,peptide microarray binding signal,"[2]; peptide modifications: H3R8me2s H3K9me3, binder concentration: 100 nM",0.0568 ± 0.0048
same,peptide microarray binding signal,[3]; [20],0.0739 ± 0.0089
same,peptide microarray binding signal,[3]; [21],0.0587 ± 0.011
same,peptide microarray binding signal,[4]; [20],0.468 ± 0.023
same,peptide microarray binding signal,[4]; [21],0.396 ± 0.02
ARTKQTARKSTGG [H3 1-13 A R T K Q T A Rme2s Kme S T G G],peptide microarray binding signal,"[1]; peptide modifications: H3R8me2s H3K9me1, binder concentration: 50 nM",0.0145 ± 0.00064
same,peptide microarray binding signal,"[1]; peptide modifications: H3R8me2s H3K9me1, binder concentration: 500 nM",0.0339 ± 0.0019
same,peptide microarray binding signal,"[2]; peptide modifications: H3R8me2s H3K9me1, binder concentration: 10 nM",0.0365 ± 0.0046
same,peptide microarray binding signal,"[2]; peptide modifications: H3R8me2s H3K9me1, binder concentration: 100 nM",0.0547 ± 0.007
same,peptide microarray binding signal,[3]; [22],0.0103 ± 0.0015
same,peptide microarray binding signal,[3]; [23],0.0069 ± 0.0003
same,peptide microarray binding signal,[4]; [22],0.00578 ± 0.0013
same,peptide microarray binding signal,[4]; [23],0.00588 ± 0.00043
